M1 antag: human CHRM1 antagonism; P11229; CHO-K1 hM1, Fluo-8 calcium fluorescence, ACh EC80 antagonist; inhibition, % at 3 µM; 1.3% of 360,000 active; AID 588852;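 active = percent inhibition above its own plate's cutoff, namely the mean of that plate's compound wells plus 3 SD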;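 also: peak over basal fluorescence ratio during 140 s after agonist addition; 0% = ACh EC80 plus DMSO and 100% = DMSO alone without agonist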
Target sequence (P11229 whole entry, looked up): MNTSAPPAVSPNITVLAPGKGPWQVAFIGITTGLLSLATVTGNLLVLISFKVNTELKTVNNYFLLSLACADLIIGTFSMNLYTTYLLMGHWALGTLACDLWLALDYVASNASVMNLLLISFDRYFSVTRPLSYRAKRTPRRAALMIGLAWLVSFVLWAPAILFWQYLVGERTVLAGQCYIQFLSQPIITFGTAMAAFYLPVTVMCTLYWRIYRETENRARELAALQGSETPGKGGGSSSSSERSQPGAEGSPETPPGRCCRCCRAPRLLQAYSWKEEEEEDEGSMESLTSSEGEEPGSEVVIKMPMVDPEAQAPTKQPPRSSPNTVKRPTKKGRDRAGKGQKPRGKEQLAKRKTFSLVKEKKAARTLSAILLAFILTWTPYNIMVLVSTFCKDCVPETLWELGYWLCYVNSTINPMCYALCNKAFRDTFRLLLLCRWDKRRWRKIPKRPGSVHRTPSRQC
M1 PAM: positive allosteric modulators of human M1 muscarinic receptor. AID 588819. 0.088% of 360,000 active. P11229. activation, % at 3 µM. CHO-K1 hM1, Fluo-8 calcium fluorescence, ACh EC20; 0% = ACh EC20, 100% = maximal ACh; in the data active = activation above about 19%, passing the limit was not always enough
CHRM1 agonist: agonists of human M1 muscarinic receptor; CHO-K1 hM1, Fluo-8 calcium fluorescence, agonist mode; 0% DMSO, 100% acetylcholine EC100; P11229; 0.33% of 360,000 active; AID 588814; activation, % at 3 µM;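 active = activation above the run's mean compound activation plus 3 SD, cut at about 16% in these data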;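 also: peak over basal fluorescence ratio within a 140 s kinetic read after compound addition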
CHO-K1 Ca PAM: M1 PAM counterscreen hit in parental CHO-K1 cells. ATP EC20, Fluo-8 calcium fluorescence; 0% at ATP EC20, 100% at ATP max. activation, % at 3 µM. 0.02% of 360,000 active. AID 602247;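 active = activation above the run cutoff, the mean activation of all test compounds plus 3 SD, cut at about 40% in these data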;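 also: peak over basal fluorescence ratio in a 140 s read after ATP addition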
CHO-K1 Ca antag: M1 antagonist counterscreen hit in parental CHO-K1 cells | ATP-induced calcium, Fluo-8 fluorescence | inhibition, % at 3 µM | 0.6% of 360,000 active;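 active = inhibition above a per-plate cutoff, the plate's mean sample inhibition plus 3 SD, cut at about 24% in these data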;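 also: 0% = DMSO plus EC80 ATP and 100% = DMSO alone without ATP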
M1 ag parental: nonselective activator or artifact in parental CHO-K1 cells; Fluo-8 calcium fluorescence; scaled to maximal ATP response, vehicle zero; activation, % at 3 µM; 0.48% of 360,000 active; AID 602248; in the data active = activation above about 15%;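 also: untransfected CHO-K1 host cells lacking M1 receptor as counterscreen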
Numbers without * were called inactive. A selection: hits, their analogues and other compounds. The true share with any hit is near 2.4%.

SMILES	M1 antag	M1 PAM	CHRM1 agonist	CHO-K1 Ca PAM	CHO-K1 Ca antag	M1 ag parental
CCCCNc1c2c3c(cccc3n(C)c1=O)C(=O)c1ccccc1-2	75*	-23	141*	-4	69*	123*
CCC(CC)c1nnc(NC(=O)COc2ccc3c(c2)OCO3)s1	5	-3	9	18	-7	20*
CCN(CC)S(=O)(=O)c1ccc(C(=O)NCc2ccc3c(c2)cc(C)n3C)cc1	57*	-31	-11	7	-5	1
CCCCC1(C)NC(=O)N(CC(=O)N2CCc3ccccc32)C1=O (stereo unspecified)	-1	2	-6	7	-20	-1
COc1ccc(N=Cc2c(O)cc(C)oc2=O)cc1	3	-2	-4	1	16	16*
O=C(Nc1cc(Cl)cc(Cl)c1)c1cccc(OC(F)F)c1	23	-15	-4	-10	27*	1
COc1cc(/C(C)=N/NC(=O)CSc2nc3ccccc3[nH]2)ccc1O	-32	2	-2	-18	6	0
Cc1nc2ccc(S(=O)(=O)Nc3cccc(-c4nc5cccnc5s4)c3C)cc2s1	39*	-19	2	0	3	10
Cc1ccc(NC(=O)C(C)N2CCc3ccccc3C2)cc1 (stereo unspecified)	6	-4	-9	5	-9	0
Clc1cccc(-c2ccc(CNCc3ccccn3)o2)c1	-5	6	-7	25	-13	4
Cc1ccc(C(CNS(=O)(=O)c2ccc(Br)cc2)N2CCN(C)CC2)cc1 (stereo unspecified)	13	-4	-5	11	3	5
N/C(=N\OC(=O)N1CCOCC1)c1ccc(Cl)cc1	-4	9	-5	20	-2	0
CCOC(=O)c1[nH]c2ccc(C(=O)OC)cc2c1C(=O)OCC	2	-6	-14	-13	25*	-1
CC(=O)C1=C(c2ccccc2)NC(=S)NC1c1cc(Cl)c(OC(C)C)c(Cl)c1 (stereo unspecified)	0	4	-1	22	10	24*
CN(C)c1ccc(/C=N/NC(=O)CNC(=O)c2ccc3c(c2)OCCO3)cc1	-1	0	-7	24	-3	0
O=C(Nc1ccc(Cl)cc1)Nc1nc(-c2ccccc2O)cs1	35*	-11	9	-9	15	17*
CCc1nn(C(C)C(=O)NCCN2CCCCCC2)c(=O)c2cc3occc3n12 (stereo unspecified)	38*	-22	-5	-16	-2	-1
CC(C)c1ccc2oc(-c3cc(N)ccc3O)nc2c1	9	-5	-2	-6	24*	0
O=C(CCN1CCCCC1)N/N=C/c1ccc(Br)cc1	-10	8	-10	12	-5	0
COc1ccc(OC)c(CCNC(=O)c2ccc3c(c2)N(Cc2ccccc2)CCS3)c1	-11	1	-1	5	-15	0
O=C(NCc1ccccc1Cl)C1CCCN(c2ncnc3c2nc2n3CCCCC2)C1 (stereo unspecified)	7	0	-5	10	-12	1
Cc1ccc2nc(-c3ccccc3)cc(C(=O)NCCCn3ccnc3)c2c1	-5	6	-5	10	1	3
C[C@H]1CN([C@@H](C)CO)C(=O)c2cccc(NC(=O)Nc3ccc(C(F)(F)F)cc3)c2O[C@H]1CN(C)C	-13	27*	6	3	1	0
CCOC(=O)/C(C#N)=C/c1c(N2CCN(Cc3ccc4c(c3)OCO4)CC2)nc2c(C)cccn2c1=O	5	-4	-8	-8	-3	1
O=C(Nc1nnc(-c2cccs2)o1)c1cccc(C(F)(F)F)c1	-4	-8	41*	17	5	32*
SMILES	M1 antag	M1 PAM	CHRM1 agonist	CHO-K1 Ca PAM	CHO-K1 Ca antag	M1 ag parental
CCN1C/C(=N\S(=O)(=O)/N=C2\CN(CC)C(=O)N2CC)N(CC)C1=O	5	-1	-3	3	-2	0
CC(O)CSc1nc2c(c(=O)[nH]c(=O)n2C)n1CC(O)COc1ccccc1 (stereo unspecified)	-2	5	-3	11	-15	1
CC(OC(=O)c1cccc(O)c1)C(=O)N(C)Cc1ccccc1 (stereo unspecified)	-18	11	-5	-6	-4	1
O=C(COC(=O)c1ccccc1)c1ccc(S(=O)(=O)N2CCCCC2)cc1	15	-6	-2	-3	-2	4
O=C(NCC1CCCCC1)c1ccc2sc([C@H]3C[C@H](O)[C@@H](CO)O3)nc2c1	-8	8	-2	-13	35*	2
O=C(CNC1CCCCCC1)Nc1ccc(S(=O)(=O)NC2CC2)cc1	32*	-27	-11	12	-28	4
Cc1csc(N/N=C\c2cccnc2)n1	-5	7	-6	14	8	17*
COc1ccccc1N1CCN(C(=O)c2n[nH]c3ccccc23)CC1	-5	8	-3	14	-13	2
Clc1ccc(-c2c[n+](Cc3ccc(Br)cc3)c3n2CCCCC3)cc1	8	-10	-7	9	-9	0
CC(C)c1ccc(OCCCCN2CCCCC2)cc1	60*	-25	-8	-3	-7	4
C=CCN1CCOc2ccc(C)cc2S1(=O)=O	2	0	-3	0	-10	0
CCOC(=O)CN1C(=N)N(c2nc(NC(C)C)nc(OC)n2)CC1=O	-11	13	-1	-1	-10	0
CCCC(CCC)C(=O)OC1C[C@H]2CC[C@@H](C1)[N+]2(C)C (stereo partly specified)	98*	-26	-7	6	-1	0
Cc1ccc(NC(=O)c2sc3ncn(CC(=O)N4CCN(c5ccccn5)CC4)c(=O)c3c2C)cc1Cl	63*	-23	1	-5	-12	5
CCCCCOc1ccc(C(=O)CCC(=O)N2CCCC2)cc1	22*	-19	-11	3	-12	9
CCOC(=O)C1(CCOc2ccccc2)CCN(Cc2ccncc2)CC1	8	-8	-13	1	18	2
CCCCCCNCc1ccc(Br)cc1	-11	-3	16*	9	4	2
CC(C)(C)c1cc2cccnc2n1Cc1cccc(Cl)c1	31*	-12	-5	0	-8	0
COc1ccc(CC2(CO)CCN(CC3=Cc4cc(Cl)ccc4OC3)CC2)cc1	27*	-33	-10	7	22	8

Screens deposited in PubChem by The Scripps Research Institute Molecular Screening Center.
